High-throughput results from PubChem BioAssay.
Pf growth 48h: inhibits P. falciparum growth in the first generation, 48 h. P. falciparum luciferase growth in erythrocytes, 48 h. Potency, µM (doses to about 28.7 µM), most hits filed as inhibitors. 5.9% of 310,000 active
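Growth was read as firefly luciferase luminescence after a 48 h, 37 C, 5% CO2 exposure of compounds to reporter-bearing P. falciparum cultures (0.1% parasitemia, 2% hematocrit final) in Albumax-supplemented RPMI 1640.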
Pf growth 96h: P. falciparum growth inhibition at 96 hours. Potency, µM (highest dose often 28.7 µM), usual class: inhibitors. P. falciparum luciferase reporter growth, 96 h. 6.9% of 320,000 active
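Luminescence readout: decreased luciferase signal marks inhibited growth of reporter-expressing P. falciparum in infected red cells (2% hematocrit, 0.05% parasitemia final), exposed to compound two generations (96 h, 37 C, 5% CO2).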
HCV inhibitor: blocks hepatitis C virus; Huh7.5.1 HCVcc-Cre infection, luciferase reporter, 44 h; Potency, µM (titrated, usually from 41.8 µM), usual class: inhibitors; 3.4% of 340,000 active; AID 651820
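Infectious HCVcc-Cre (~0.5 moi) was added to cells just after compound, with cells seeded 4 h earlier at 1,000 per well. Luciferase activity after 44 h culture reported infection; substrate was incubated 15 min at room temperature before reading.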
HCMV inh: human cytomegalovirus inhibition. activity change, negative = inhibition, % at 57.5 µM. AID 1259415. 4.5% of 410,000 active. HFF cells, HCMV-luciferase reporter, 72 h; hits give low values; in the data active means activity change below about -60%; inconclusive means no clear call, values can overlap the other calls; inactive means above about -39%
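Two-dose cell screen: HFF monolayers treated with compounds and infected with luciferase-expressing HCMV at 1 PFU/cell, 72 h at 37C, then lysed for luciferase measurement.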
A number is an active result; n = inactive; u = inconclusive; x = not tested or not shown; [ ] = dose if it differs, or a comment. Only some compounds are listed: those with a hit (about 13% of all), similar ones and a draw of the others. Unless noted, the call rests on the fitted dose curve; in most records, active means well fitted inhibition curve with a large enough effect; inconclusive means small, poorly fitted or top-dose-only effect, or another doubt; inactive means no such curve, though single readings can be large or run the other way.

SMILES | Pf growth 48h | Pf growth 96h | HCV inhibitor | HCMV inh
N#Cc1ccc(NC(=O)Cn2cnc([N+](=O)[O-])c2)cc1 | n | 12µM | n | n
Cn1c(NC(=O)C[n+]2cc(-c3ccc(F)cc3)n3c2CCC3)cc(=O)n(C)c1=O | 3.7µM | 0.586µM | n | n
O=c1c2sc(-c3ccccc3)cc2nc2n1CCCCC2 | n | n | n | u
COc1ccc(CN2C(=O)/C(=C/c3ccncc3)SC2=S)cc1 | n | u | u | -72
Cc1occc1-c1nnc(SCC(=O)N2CCc3ccccc32)o1 | n | 5.2µM | n | n
COC(=O)CN1C(=O)CSc2ccc(S(=O)(=O)Nc3cccc(C)c3)cc21 | x | x | x | n
COc1ccc(C)cc1N/C(N)=N/c1nc(C)cc(C)n1 | 11.7µM | u | u | u
CCc1nc2ccccc2c(C(=O)OCC(=O)N(CCOC)c2c(N)n(Cc3ccccc3)c(=O)[nH]c2=O)c1C | 13µM | u | 14µM | u
O=C(Nc1csc([N+](=O)[O-])c1)Nc1c(Cl)cccc1Cl | u | n | n | -76
CC(=O)Nc1ccc(N/C(N)=N/c2nc(C)cc(C)n2)cc1 | u | u | n | n
CCOc1ccc(N2CC(NC(=O)C3CCCC3)CC2=O)cc1 (centres undefined) | x | x | x | n
O=C(Nc1ccc(CN2CCOCC2)cc1)c1cc(Br)ccc1Cl | n | u | n | n
CCc1ccc(S(=O)(=O)c2c[nH]c3cc(OC)c(OC)cc3c2=O)cc1 | x | x | x | n
COc1ccccc1C(CNC(=O)CNC(=O)c1ccccc1Cl)N1CCCC1 (centres undefined) | n | n | n | -101
CCOC(=O)c1c(C)[nH]c(C(=O)N/N=C/c2ccc(Br)cc2)c1C | n | u | u | -77
O=C(Nc1ccc(Cl)c(Cl)c1)c1ccc(Cn2cc(Cl)cn2)cc1 | u | n | u | n
Cc1cc(C)c(NC(=O)CCN2C(=O)c3ccccc3Sc3ncccc32)c(C)c1 | x | x | x | n
CCCCCCn1ccc(=N)cc1 | 3.3µM | 0.47µM | 0.79µM | -80
CCc1nc2nc(C)cc(Nc3ccc(OC)cc3)n2n1 | x | x | x | n
CC(C)(C)c1ccc(Oc2ccc(NC(=O)c3cccs3)cn2)cc1 | 2.6µM | 13µM | u | u
Cc1nn(-c2ccccc2)c(C)c1C(=O)OCC(=O)N(C)c1c(N)n(Cc2ccccc2)c(=O)[nH]c1=O | u | 12µM | n | n
NC(=O)c1[nH]cnc1N=NN(CCO)Cc1ccccc1 | x | x | x | n
c1cc(-c2cnc3cccnn23)c2cccnc2c1 | x | x | x | -69
COc1ccccc1-c1cnn2c(NCc3ccccc3)cc(C)nc12 | n | u | u | n
Cc1ccc(C(=O)Nc2ccccc2C(=O)NCc2ccco2)cc1S(=O)(=O)N1CCCCC1 | 6.6µM | n | u | n
SMILES | Pf growth 48h | Pf growth 96h | HCV inhibitor | HCMV inh
O=C(CCCN1C(=O)/C(=C/c2cccc(Br)c2)SC1=S)N1CCOCC1 | n | n | n | n
Cc1ccc(CN2COc3ccc4c(-c5ccccc5)cc(=O)oc4c3C2)cc1 | x | x | x | n
CSc1nsc(N/N=C/c2ccc3c(c2)OCO3)c1C#N | n | n | n | n
Cc1cccc(N2CCN(S(=O)(=O)c3ccc(F)c(C(=O)Nc4ccc(C(C)C)cc4)c3)CC2)c1C | x | x | x | n
COC(=O)c1ccc(Cl)c(NC(=O)C2CCN(S(=O)(=O)Cc3ccccc3)CC2)c1 | x | x | x | n
COc1ccc(S(=O)(=O)NCC(c2ccco2)N2CCc3ccccc32)cc1 (centres undefined) | 9.3µM | u | n | n
Cc1ccc(C(c2sc3nc(-c4ccco4)nn3c2O)N2CCOCC2)cc1 (centres undefined) | x | x | x | n
COc1cccc(=O)c2c(C)n(-c3ccc(C(=O)O)cc3)c(C)c12 | u | n | n | n
CCOc1ccccc1-c1noc(CSc2nnc(-c3ccncc3)n2-c2ccc(F)cc2)n1 | x | x | x | n
Cc1nc2cccc(C(=O)Oc3ccc([N+](=O)[O-])cc3)c2o1 | n | n | n | n
